The full list was thinned out, with the strongest signals kept by preference.
Legend:
Test in all cases: glycan array binding signal (z-score within array); higher = stronger binding
Conditions in all cases: glycan notation: IUPAC condensed, linker removed
[1] = target: Fuc(a1-2)Gal6S(b1-3)GlcNAc
Procedure, shortened: (§1)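 From the Consortium for Functional Glycomics database, 3228 arrays were curated, keeping only those whose protein sequence was available. Binding is given as a within-array Z-score averaged across arrays sharing a protein sequence and across linkers. Negative Z-scores can be read as non-binding.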

[2] = target: Fuc(a1-2)[Gal(a1-3)]Gal(b1-3)GlcNAc(b1-2)Man(a1-3)[Fuc(a1-2)[Gal(a1-3)]Gal(b1-3)GlcNAc(b1-2)Man(a1-6)]Man(b1-4)GlcNAc(b1-4)[Fuc(a1-6)]GlcNAc
Procedure, shortened: as §1

[3] = target: Fuc(a1-2)[Gal(a1-3)]Gal(b1-3)GlcNAc(b1-3)GalNAc
Procedure, shortened: as §1

[4] = target: Fuc(a1-2)[Gal(a1-3)]Gal(b1-4)GlcNAc(b1-2)Man(a1-3)[Fuc(a1-2)[Gal(a1-3)]Gal(b1-4)GlcNAc(b1-2)Man(a1-6)]Man(b1-4)GlcNAc(b1-4)GlcNAc
Procedure, shortened: as §1

[5] = target: Fuc(a1-2)[Gal(a1-3)]Gal(b1-4)GlcNAc(b1-2)Man(a1-3)[Fuc(a1-2)[Gal(a1-3)]Gal(b1-4)GlcNAc(b1-2)Man(a1-6)]Man(b1-4)GlcNAc(b1-4)[Fuc(a1-6)]GlcNAc
Procedure, shortened: as §1

[6] = target: Fuc(a1-2)[Gal(a1-3)]Gal(b1-4)[Fuc(a1-3)]GlcNAc(b1-3)GalNAc
Procedure, shortened: as §1

[7] = target: Fuc(a1-2)[GalNAc(a1-3)]Gal(b1-3)GlcNAc(b1-2)Man(a1-3)[Fuc(a1-2)[GalNAc(a1-3)]Gal(b1-3)GlcNAc(b1-2)Man(a1-6)]Man(b1-4)GlcNAc(b1-4)GlcNAc
Procedure, shortened: as §1

Fuc(a1-3)GlcNAc = target: Fuc(a1-3)GlcNAc
Procedure, shortened: as §1

[8] = target: Fuc(a1-3)[Gal3S(b1-4)]GlcNAc
Procedure, shortened: as §1

[9] = target: Gal(a1-3)Gal(b1-3)GlcNAc(b1-6)GalNAc
Procedure, shortened: as §1

[10] = target: Gal(a1-4)Gal(b1-4)GlcNAc(b1-2)Man(a1-3)[Gal(a1-4)Gal(b1-4)GlcNAc(b1-2)Man(a1-6)]Man(b1-4)GlcNAc(b1-4)GlcNAc
Procedure, shortened: as §1

Gal(b1-3)GalNAc(b1-3)Gal = target: Gal(b1-3)GalNAc(b1-3)Gal
Procedure, shortened: as §1

[11] = target: Gal(b1-3)GlcNAc(b1-3)Gal(b1-4)GlcNAc(b1-2)Man(a1-3)[Gal(b1-3)GlcNAc(b1-3)Gal(b1-4)GlcNAc(b1-2)Man(a1-6)]Man(b1-4)GlcNAc(b1-4)GlcNAc
Procedure, shortened: as §1

[12] = target: Gal(b1-4)GlcNAc(a1-6)Gal(b1-4)GlcNAc
Procedure, shortened: as §1

[13] = target: Gal(b1-4)GlcNAc(b1-2)Man(a1-3)[Gal(b1-4)GlcNAc(b1-2)][GlcNAc(b1-4)]Man(b1-4)GlcNAc(b1-4)GlcNAc
Procedure, shortened: as §1

[14] = target: Gal(b1-4)GlcNAc(b1-2)Man(a1-3)[Man(a1-6)]Man(b1-4)GlcNAc(b1-4)GlcNAc
Procedure, shortened: as §1

[15] = target: Gal(b1-4)GlcNAc(b1-2)[Gal(b1-4)GlcNAc(b1-6)]Man(a1-6)[GlcNAc(b1-4)][Gal(b1-4)GlcNAc(b1-2)Man(a1-3)]Man(b1-4)GlcNAc(b1-4)GlcNAc
Procedure, shortened: as §1

[16] = target: Gal(b1-4)GlcNAc(b1-3)Gal(b1-4)GlcNAc(b1-2)Man(a1-3)[Gal(b1-4)GlcNAc(b1-3)Gal(b1-4)GlcNAc(b1-2)Man(a1-6)]Man(b1-4)GlcNAc(b1-4)[Fuc(a1-6)]GlcNAc
Procedure, shortened: as §1

[17] = target: Gal(b1-4)GlcNAc(b1-3)Gal(b1-4)GlcNAc(b1-3)Gal(b1-4)GlcNAc(b1-2)[Gal(b1-4)GlcNAc(b1-3)Gal(b1-4)GlcNAc(b1-3)Gal(b1-4)GlcNAc(b1-6)]Man(a1-6)[Gal(b1-4)GlcNAc(b1-3)Gal(b1-4)GlcNAc(b1-3)Gal(b1-4)GlcNAc(b1-2)Man(a1-3)]Man(b1-4)GlcNAc(b1-4)[Fuc(a1-6)]GlcNAc
Procedure, shortened: as §1

[18] = target: Gal(b1-4)GlcNAc(b1-3)Gal(b1-4)GlcNAc(b1-3)Gal(b1-4)GlcNAc(b1-3)Gal(b1-4)GlcNAc(b1-2)Man(a1-3)[Gal(b1-4)GlcNAc(b1-3)Gal(b1-4)GlcNAc(b1-3)Gal(b1-4)GlcNAc(b1-3)Gal(b1-4)GlcNAc(b1-2)Man(a1-6)]Man(b1-4)GlcNAc(b1-4)[Fuc(a1-6)]GlcNAc
Procedure, shortened: as §1

[19] = target: Gal3S(b1-3)[Fuc(a1-4)]GlcNAc
Procedure, shortened: as §1

Gal6S(b1-3)GlcNAc6S = target: Gal6S(b1-3)GlcNAc6S
Procedure, shortened: as §1

[20] = target: GlcNAc(b1-2)Man(a1-3)[GlcNAc(b1-2)Man(a1-6)]Man(b1-4)GlcNAc(b1-4)GlcNAc
Procedure, shortened: as §1

[21] = target: GlcNAc(b1-2)[GlcNAc(b1-4)]Man(a1-3)[GlcNAc(b1-4)][GlcNAc(b1-2)[GlcNAc(b1-6)]Man(a1-6)]Man(b1-4)GlcNAc(b1-4)GlcNAc
Procedure, shortened: as §1

GlcNAc(b1-3)Gal = target: GlcNAc(b1-3)Gal
Procedure, shortened: as §1

[22] = target: GlcNAc(b1-3)Gal(b1-4)GlcNAc(b1-2)Man(a1-3)[GlcNAc(b1-3)Gal(b1-4)GlcNAc(b1-2)Man(a1-6)]Man(b1-4)GlcNAc(b1-4)GlcNAc
Procedure, shortened: as §1

[23] = target: GlcNAc(b1-3)Gal(b1-4)GlcNAc(b1-2)Man(a1-3)[GlcNAc(b1-3)Gal(b1-4)GlcNAc(b1-2)Man(a1-6)]Man(b1-4)GlcNAc(b1-4)[Fuc(a1-6)]GlcNAc
Procedure, shortened: as §1

[24] = target: GlcNAc(b1-3)Gal(b1-4)GlcNAc(b1-3)Gal(b1-4)GlcNAc(b1-2)Man(a1-3)[GlcNAc(b1-3)Gal(b1-4)GlcNAc(b1-3)Gal(b1-4)GlcNAc(b1-2)Man(a1-6)]Man(b1-4)GlcNAc(b1-4)GlcNAc
Procedure, shortened: as §1

B1: PpFlo2 (Pichia pastoris) (protein)
chain: MGSSHHHHHHSSGLVPRGSHMDDSGNGDNSDTAYGCDITTNAVDGFDATIYQYNANDLRLIRDPTFMSTGYLGRNVLNKISGVTVPGFNIWNPSSRTATVYGVKNVNYYNMVLELKGYFKADVSGDYKLTLSHIDDSSMLFFGKETAFKCCDAGSIPLNEAPTDYSLFTIKPSNQVNSEVISATQYLEAGKYYPVRIVFVNALERARFDFKLTIPSGAVLDDFQNYIYQFGDLDENSCHE
**Q.** How did the “glycan array binding signal (z-score)” value [1] turn out when B1 was run?
**A.** -0.272

**Q.** What about the “glycan array binding signal (z-score)” value [2] of the same binder?
**A.** -0.293

**Q.** What about the “glycan array binding signal (z-score)” value [3] of the same binder?
**A.** -0.288

**Q.** What about the “glycan array binding signal (z-score)” value [4] of the same binder?
**A.** -0.209

**Q.** What about the “glycan array binding signal (z-score)” value [5] of the same binder?
**A.** -0.288

**Q.** And the “glycan array binding signal (z-score)” value [6]?
**A.** -0.297

**Q.** And the “glycan array binding signal (z-score)” value [7]?
**A.** -0.287

**Q.** And the “glycan array binding signal (z-score)” value (Fuc(a1-3)GlcNAc)?
**A.** -0.292

**Q.** And the “glycan array binding signal (z-score)” value [8]?
**A.** -0.313

**Q.** What about the “glycan array binding signal (z-score)” value [9] of the same binder?
**A.** -0.271

**Q.** And the “glycan array binding signal (z-score)” value [10]?
**A.** -0.23

**Q.** And the “glycan array binding signal (z-score)” value (Gal(b1-3)GalNAc(b1-3)Gal)?
**A.** -0.272

**Q.** What about the “glycan array binding signal (z-score)” value [11] of the same binder?
**A.** -0.174

**Q.** And the “glycan array binding signal (z-score)” value [12]?
**A.** -0.273

**Q.** And the “glycan array binding signal (z-score)” value [13]?
**A.** -0.344

**Q.** And the “glycan array binding signal (z-score)” value [14]?
**A.** -0.273

**Q.** What about the “glycan array binding signal (z-score)” value [15] of the same binder?
**A.** -0.297

**Q.** What about the “glycan array binding signal (z-score)” value [16] of the same binder?
**A.** -0.25

**Q.** And the “glycan array binding signal (z-score)” value [17]?
**A.** -0.261

**Q.** What about the “glycan array binding signal (z-score)” value [18] of the same binder?
**A.** -0.243

**Q.** And the “glycan array binding signal (z-score)” value [19]?
**A.** -0.286

**Q.** And the “glycan array binding signal (z-score)” value (Gal6S(b1-3)GlcNAc6S)?
**A.** -0.286

**Q.** And the “glycan array binding signal (z-score)” value [20]?
**A.** 3.88

**Q.** And the “glycan array binding signal (z-score)” value [21]?
**A.** 0.675

**Q.** And the “glycan array binding signal (z-score)” value (GlcNAc(b1-3)Gal)?
**A.** 1.09

**Q.** What about the “glycan array binding signal (z-score)” value [22] of the same binder?
**A.** 4.64

**Q.** And the “glycan array binding signal (z-score)” value [23]?
**A.** 4.49

**Q.** What about the “glycan array binding signal (z-score)” value [24] of the same binder?
**A.** 3.9

Reference: the supplement of paper PMC8728848
